Screening data deposited in PubChem by several laboratories.
S1P2 ag: S1P2 receptor agonists, primary screen, cell-based; S1P2-expressing cell line, agonist reporter read-out; Sphingosine 1-phosphate receptor 2 (Homo sapiens), O95136; 97,000 tested, 0.46% active; activation, % at 4.5 µM; in the data active = activation above about 16%;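 also: 0% = vehicle low control and 100% = maximal reference agonist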
S1P2 antag: human S1P2 receptor antagonists, primary screen, cell-based. cell-based S1P2 antagonist assay, inhibition at 5 uM. inhibition, % at 5 µM. 97,000 tested, 0.21% active. AID 736, 2007. Sphingosine 1-phosphate receptor 2 (Homo sapiens), O95136; in the data active = inhibition above about 45%;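 also: CRE beta-lactamase reporter cells expressing human S1P2 stimulated with S1P; 0% = agonist at EC80 alone and 100% = agonist plus reference antagonist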
GALR2 agonist: GALR2 receptor agonists, primary screen, cell-based. Galanin receptor type 2 (Homo sapiens), O43603. GALR2-expressing cells, agonist activation read-out. activation, % (no concentration beside the values). 140,000 tested, 0.48% active. AID 803, 2007; in the data active = activation above about 5%, passing the limit was not always enough;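 also: 0% = vehicle buffer wells and 100% = reference agonist at full effect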
PLAP act: PLAP enzyme activators, biochemical, luminescence, HTS; Alkaline phosphatase, placental type (Homo sapiens), P05187; purified PLAP enzyme, luminescent substrate read-out; active compounds read high; activation fold at 20 µM; 96,000 tested, 1.2% active; in the data active = activation fold above about 2
Target sequence (P05187 whole entry, looked up): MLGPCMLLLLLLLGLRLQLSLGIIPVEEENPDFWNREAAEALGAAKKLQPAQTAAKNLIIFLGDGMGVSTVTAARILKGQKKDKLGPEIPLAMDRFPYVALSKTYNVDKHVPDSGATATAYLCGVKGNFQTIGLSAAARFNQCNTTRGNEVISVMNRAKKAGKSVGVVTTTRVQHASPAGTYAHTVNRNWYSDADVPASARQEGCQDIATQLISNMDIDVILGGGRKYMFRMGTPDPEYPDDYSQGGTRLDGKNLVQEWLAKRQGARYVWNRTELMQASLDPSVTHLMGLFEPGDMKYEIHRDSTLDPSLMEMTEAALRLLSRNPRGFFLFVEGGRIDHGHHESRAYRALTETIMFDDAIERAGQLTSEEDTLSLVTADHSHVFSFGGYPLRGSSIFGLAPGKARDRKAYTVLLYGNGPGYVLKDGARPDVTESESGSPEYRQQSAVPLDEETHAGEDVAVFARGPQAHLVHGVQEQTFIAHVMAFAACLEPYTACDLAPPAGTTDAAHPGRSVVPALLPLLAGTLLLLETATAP
GALR2 antag: GALR2 antagonists in receptor-expressing cells, primary screen; Galanin receptor type 2 (Homo sapiens), O43603; antagonist mode; inhibition, % at 4 µM; 140,000 tested, 0.39% active; AID 828, 2007; in the data active = inhibition above about 27%;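 also: cells stimulated with galanin 1-16 at roughly its EC80; 0% = agonist challenge control and 100% = basal control without agonist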
GALR2 ag confirm: GALR2 agonists, retest of hits, confirmation, cell-based. shares compounds with GALR2 agonist. AID 864, 2007. 460 tested, 10% active. GALR2-expressing cells, agonist activation. activation, % at 5.6 µM; in the data active = activation above about 8.4%;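 also: 0% = buffer-only vehicle wells and 100% = full reference agonist response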
BLA activ ctr: activators of NFAT-driven beta-lactamase reporter, confirmation, counter-screen for GALR2 agonist project, CHO NFAT-bla cells, FRET readout; shares compounds with GALR2 agonist; beta-lactamase FRET activation; activation, % at 5.6 µM; 460 tested, 10% active;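 active = activation above the screen-wide mean activation plus 3 SD, cut at about 8% in these data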;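 also: 0% = DMSO with PBS wells and 100% = thapsigargin positive control wells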
An asterisk follows results filed as active; x = not tested or not shown. This is a sample that favours compounds with a hit; in the whole collection about 2% have one here.

SMILES | S1P2 ag | S1P2 antag | GALR2 agonist | PLAP act | GALR2 antag | GALR2 ag confirm | BLA activ ctr
CCCCn1nc(NC(=O)c2cccs2)c2cc3ccccc3nc21 | 6 | 13 | 11 | 1 | 10 | 2 | 4
CCCCCCc1cc2cc(S(=O)(=O)c3ccc(F)cc3)c(=O)oc2cc1O | x | x | 14* | x | -3 | 16* | 41*
CCCn1c(=NC(=O)c2ccco2)c(C(=O)OCC)cc2c(=O)n3ccccc3nc21 | 7 | -51 | 2 | 1.2 | -3 | x | x
O=C(Nc1ccccc1-c1ccccc1)C12CC3CC(CC(C3)C1)C2 | -1 | -17 | 0 | 0.8 | 4 | x | x
COc1cc(NC(=O)Cc2nn(C)c(=O)c3ccccc23)cc(OC)c1 | -5 | 19 | -1 | 1.1 | 18 | x | x
CS(=O)(=O)N(CC(=O)N1CCN(Cc2ccccc2)CC1)Cc1ccccc1 | -3 | 10 | -2 | 1.3 | -10 | x | x
Cc1c(NC(=O)c2ncn[nH]2)cccc1-c1nc2ccccc2s1 | x | x | -3 | x | 11 | x | x
Cc1cc(=O)oc2c3c4c(cc12)OCCN4CCC3 | 5 | -9 | 15* | x | 18 | 1 | 3
Cn1nccc1C(=O)Nn1cnnc1 | -6 | 7 | 20* | 0.9 | -6 | 0 | 0
c1coc(CN(Cc2ccco2)c2ncnc3c2oc2ccccc23)c1 | -2 | -24 | 9 | x | 8 | 0 | -2
O=C1OCCN1C(=O)[C@H]1[C@H](c2ccc(Cl)cc2)C(c2cccc(Cl)c2)=NN1c1ccccc1 | x | x | 23* | x | -1 | 10* | 19*
O=S(=O)(c1cccc2ccccc12)n1nnc2ccccc21 | -4 | -14 | 94* | 1.1 | -14 | -1 | -2
CCC(C)C(NC(=O)c1ccccc1NC(=O)c1ccc(OC)cc1)C(=O)NCc1ccco1 (configuration not stated) | 0 | 6 | 14* | 2.1* | 1 | 7 | 4
NS(=O)(=O)c1ccc(N2N=C(c3ccccc3)CC2c2ccc(F)cc2)cc1 (configuration not stated) | 5 | -6 | 20* | 1.7 | -10 | 5 | 11*
CCCCc1nnc(NC(=O)C(C)Sc2nc(C)cc(=O)[nH]2)s1 (configuration not stated) | -4 | -15 | -1 | 1.3 | 9 | x | x
CCCCCNC(=O)N[C@H](C(=O)O)C(C)C | x | x | -2 | x | 5 | x | x
Cc1cc(C)c2cc(CN(CC3CCCO3)C(=O)NC3CCCCC3)c(=O)[nH]c2c1 (configuration not stated) | 0 | -8 | -2 | x | -2 | x | x
O=C(/C=C/c1cccnc1)c1ccc(NC(=O)c2cccc(Br)c2)cc1 | -4 | 8 | -2 | 1 | -5 | x | x
CCN(CC)S(=O)(=O)c1ccc(C(=O)NNC(=O)C2CCN(S(=O)(=O)c3ccc(Cl)cc3)CC2)cc1 | x | x | -1 | x | -1 | x | x
C/C(=C1/SC(N2CCCC2)=NC1=O)c1ccc(Br)cc1 | -11 | -9 | -1 | 1.4 | -2 | x | x
COc1cc2nc(/C=C/c3cc(OC)c(OC)c(OC)c3)sc2cc1SC | x | x | 14* | x | -4 | 6 | 9.0*
Nc1c(C(=O)NCc2ccccc2)c2nc3ccccc3nc2n1CCCN1CCOCC1 | x | x | 16* | x | -16 | 11* | 23*
O=C(N/N=C/c1cc(Cl)cc([N+](=O)[O-])c1O)NC12CC3CC(CC(C3)C1)C2 | x | x | 21* | x | 0 | -1 | -3
CCOC(=O)c1ccc(NC(=O)C2(c3ccccc3)CCOCC2)cc1 | -8 | 0 | -2 | x | -8 | x | x
Cc1cccc(C2=NN(c3ccc(Br)cc3)[C@@H](C(=O)N3CCOC3=O)[C@@H]2c2ccc(F)cc2)c1 | x | x | 9.8* | x | 7 | 5 | 8
CCn1cc(C2=NOC(C(=O)Nc3cc(C)nn3-c3ccccc3)C2)c(C)n1 (configuration not stated) | x | x | 11* | 1.4 | 14 | 0 | -2
O=C(NCCN1CCN(Cc2ccccc2)CC1)C1CC(=O)N(C2CCCC2)C1 (configuration not stated) | -1 | 1 | -1 | 1.3 | -8 | x | x
Fc1ccc(NCc2cccnc2)cc1 | 4 | -22 | 36* | 0.8 | -14 | -1 | -1
O=C1/C(=C/c2cccnc2)CCC/C1=C\c1cccnc1 | x | x | -1 | x | 23 | x | x
CC(=O)NCCn1c(SCc2ccccc2F)nc2ccccc2c1=O | -7 | -2 | 0 | 1.1 | 5 | x | x
